Data: PubChem BioAssay (Tox21)
Records with an inconclusive call do not appear. A number with no mark means an inactive call. The source made the active and inactive calls. The call rests on the fitted dose curve.

Assay: qHTS assay for small molecule agonists of the p53 signaling pathway - cell viability (AID 651633);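 further: p53RE-bla HCT reporter cells with a stable beta-lactamase p53 reporter; nearly all actives have a fitted effect of over 30% in size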
Details: p53RE-bla HCT-116 viability, ATP luminescence, 16 h; series mostly up to 83.3 µM
Text: National Center for Advancing Translational Sciences [NCATS]
NIH Chemical Genomics Center [NCGC]
U.S. Environmental Protection Agency [EPA]
National Institutes of Environmental Health Sciences [NIEHS]
National Toxicology Program [NTP]
U.S. Food and Drug Administration [FDA]
p53, a tumor suppressor protein, is activated following cellular insult, including DNA damage and other cellular stresses. The activation of p53 regulates cell fate by inducing DNA repair, cell cycle arrest, apoptosis, or cellular senescence. The activation of p53, therefore, is a good indicator of DNA damage and other cellular stresses. […] The activation of the reporter gene under culture conditions can be detected by fluorescence intensity. This cell line was used to screen the Tox21 compound library in a 1536-well plate format and to identify agonists that activate the p53 signaling pathway.
Tox21 Assay Protocol Summary:
The p53RE-bla cells were dispensed at 4,000 cells/5 ul/well in 1536-well black wall/clear bottom plates using a Multidrop dispenser. After the assay plates were incubated at a 37 C/5% CO2 incubator for 5 hours, 23 nL of compounds dissolved in DMSO, positive controls or DMSO only was transferred to the assay plate by a pin tool. The plates were incubated at 37 C for 16 hours. After 1 uL of LiveBLAzerTM B/G FRET substrate was added using a Flying Reagent Dispenser, the plates were incubated at room temperature for 2 hours, and fluorescence intensity was measured by an Envision plate reader.
For cell viability readout that measures cytotoxicity, 4 ul/well of CellTiter-Glo reagent was added into the assay plates using a Flying Reagent Dispenser. After 30 min incubation at room temperature, the luminescence intensity in the plates was measured using a ViewLux plate reader.
On the % scale 0 is the no-effect control and ±100 the full control effect.

Structure (SMILES)	outcome	activity change, negative = cytotoxicity
CCCCCCOc1ccccc1C(N)=O	inactive	–
CCCCOC(=O)c1ccccc1	inactive	–
Cc1cc(NC(=O)C2=C(O)c3ccccc3S(=O)(=O)N2C)no1	inactive	–
CCCC/C=C\CCCCCCCCCC=O	inactive	–
CCOC(=O)[C@H](CCc1ccccc1)N[C@@H](C)C(=O)N1C(=O)N(C)C[C@H]1C(=O)O	inactive	–
CCN1CCc2nc(N)oc2CC1	inactive	–
C=C1CC/C=C(\C)CC[C@@H]2[C@@H]1CC2(C)C	inactive	–
Cc1cccc(C)c1NC(=O)c1ccccc1C(=O)O	inactive	–
CC(C)(C)c1n[nH]c(=S)n(N)c1=O	inactive	–
ClCCCl	inactive	–
O=C(OCc1ccccc1)C(=O)OCc1ccccc1	inactive	–
CC(=C(CCOC(=O)C(C)C)SSC(CCOC(=O)C(C)C)=C(C)N(C=O)Cc1cnc(C)nc1N)N(C=O)Cc1cnc(C)nc1N	inactive	–
COc1cc(C(=S)N2CCOCC2)cc(OC)c1OC	inactive	–
C=CC(OCC)OCC	inactive	–
CC(C)(C)c1cc(CCC(=O)NN)cc(C(C)(C)C)c1O	inactive	–
COC(=O)CCCCCCCC(=O)OC	inactive	–
N[C@@H](CCC(=O)Nc1ccc([N+](=O)[O-])cc1)C(=O)O	inactive	–
CC1=CCC(C(C)C)=CC1	inactive	–
CCc1ccc(C=O)cc1	inactive	–
CCOC(=O)c1ncn2c1CN(C)C(=O)c1cc(F)ccc1-2	inactive	–

Structure (SMILES)	outcome	activity change, negative = cytotoxicity
Cc1ccccc1OCC(O)CO (stereo not given)	inactive	–
C=C(C)C(=O)OCCN(CC)CC	inactive	–
CCCCCCCCC1CCC(=O)O1 (stereo not given)	inactive	–
CC(=O)NCCCCCC(=O)O	inactive	–
C[C@H](CCC(=O)O)[C@H]1CC[C@H]2[C@@H]3C(=O)C[C@@H]4CC(=O)CC[C@]4(C)[C@H]3CC(=O)[C@]12C	inactive	–
CC(C)CCCC(C)(C)O	inactive	–
COCCOC(=O)C1=C(C)NC(C)=C(C(=O)OC(C)C)C1c1cccc([N+](=O)[O-])c1 (stereo not given)	inactive	–
CC(COC(C)(C)C)OCCCO (stereo not given)	inactive	–
CC(=O)Nc1cccc(C)c1	inactive	–
O=S(O)(O)=S	–	18.5% [at 8.08 µM]
NCCS	inactive	–
Cc1cc(Cl)c(C)cc1Cl	inactive	–
CC1COc2ccccc2N1 (stereo not given)	inactive	–
CCCCCCCCSCC	inactive	–
COc1nccnc1NS(=O)(=O)c1ccc(N)cc1	inactive	–
O=C(CS(=O)Cc1ccco1)NC/C=C\COc1cc(CN2CCCCC2)ccn1 (stereo not given)	inactive	–
C#CC(C)N(C)C(=O)Nc1ccc(Cl)cc1 (stereo not given)	inactive	–
CO[C@@H]1[C@@H](OC(N)=O)[C@@H](O)[C@H](Oc2ccc3c(O)c(NC(=O)c4ccc(O)c(CC=C(C)C)c4)c(=O)oc3c2C)OC1(C)C	inactive	–
CCCCCCN	inactive	–
C=C(C)C(=O)OCCOP(=O)(O)OCCOC(=O)C(=C)C	inactive	–
